In PubChem BioAssay AID1508647 (National Center for Advancing Translational Sciences (NCATS), 2021):
The list shows a part of the results. Records with an inconclusive call do not appear. The source made the active and inactive calls. The call rests on the fitted dose curve; in most records, active means well fitted inhibition curve with a large enough effect; inconclusive means small, poorly fitted or top-dose-only effect, or another doubt; inactive means no such curve, though single readings can be large or run the other way.

Target: Peripheral myelin protein 22 (Rattus norvegicus) (UniProt P25094)
Assay: Cell-based HiBiT reporter assay to measure PMP22 protein expression in S16 Pmp22-HiBiT cells - Confirmatory screen
Details: S16 Schwann cells Pmp22-HiBiT, luminescence, 48 h; series mostly up to 27.9 µM; activity change, negative = inhibition: at the top concentration
Source text: Assay Provider: Jim Inglese Ph.D. National Center for Advancing Translational Science, National Institutes of Health, Rockville, MD CMT is a heterogeneous group of neurological disorders that affect approximately 1 in 2,500 people. In particular, the most common form of CMT, CMT1A is genetically linked to the duplication of the PMP22 gene which leads to Schwann cell overexpression, thus manifesting itself as a typical case of dose-sensitive diseases. […] We can further discriminate the effect of all transcriptionally active molecules on PMP22 translation or stability with an assay that incorporates a short NLuc peptide (HiBiT) at the C-terminus of expressed PMP22 (S16(f8) PMP22-HiBiT) allowing alpha complementation and luminescence detection of membrane-associated PMP22 protein. […] Miniaturization of these assays to 1536-well plate format for quantitative high throughput screening (qHTS) yielded rich data sets immediately from the qHTS assay (S16(c9) Pmp22-F2sN), when compared with data from a cell viability assay (Cell TiterGlo) to identify compounds that decreased the output signals through cellular toxicity to streamline the selection process of actives for subsequent characterization using the HiBiT assay (S16(f8) PMP22-HiBiT). […]

Chain of Peripheral myelin protein 22 (Rattus norvegicus) (P25094 whole entry, looked up): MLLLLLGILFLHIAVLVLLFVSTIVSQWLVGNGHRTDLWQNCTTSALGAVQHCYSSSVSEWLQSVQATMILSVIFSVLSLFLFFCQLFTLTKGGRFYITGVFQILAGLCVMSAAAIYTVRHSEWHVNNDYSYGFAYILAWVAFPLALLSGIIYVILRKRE

Compound	activity change, negative = inhibition
Cc1ccc(NC(=O)c2nc(S(=O)(=O)Cc3cccc(C)c3)ncc2Cl)cc1	-14.3% (inactive)
